This note sets out measurements from PubChem BioAssay (NCI).

Test systems include K-562 leukemia; MALME-3M melanoma; MDA-MB-231 breast; RXF 393 renal; SF-268 CNS; SF-295 CNS; SF-539 CNS; UACC-257 melanoma; M14 melanoma; HCT-15 colon; HT29 colon; SNB-75 CNS; SNB-19 CNS; U251 CNS; PC-3 prostate; SK-MEL-5 melanoma; UACC-62 melanoma; LOX IMVI melanoma; SK-MEL-28 melanoma; SK-MEL-2 melanoma.
Assay in all cases: NCI-60 one-dose screen, 48 h (100 = growth as untreated, 0 = no growth, -100 = all killed)
Holding throughout (details): 10 µM

About 83,000 compounds went through this panel and 20% of them were active in at least one assay; those are over-represented in the sample as a whole.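 Step 1: grow cells in 96-well plates. Step 2: add test compound at a single concentration. Step 3: incubate 48 h. Step 4: record percent growth.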 A number with no mark means an inactive call. Calls of active or inactive are those of the source. The calls were made as follows: active = growth percent below 10; inactive = the rest.

Consider `COc1cccc(NC(=O)c2sc3nc4c(cc3c2N)C(O)CCC4)c1` (stereo not given), for which the growth is 7.8% (active) in the assay on K-562 leukemia; 81.3% in the assay on MALME-3M melanoma; 23.9% in the assay on MDA-MB-231 breast; -0.406% (active) with RXF 393 renal; 30.6% in the assay on SF-268 CNS; 5.44% (active) with SF-295 CNS. The growth with SF-539 CNS was -17.6% (active); in the assay with UACC-257 melanoma, 55%; with M14 melanoma, 11.8%; in the assay with HCT-15 colon, 19.4%; in the assay with HT29 colon, 4.69% (active); in the assay on SNB-75 CNS, 44.6%. Moreover, the growth in the assay on SNB-19 CNS is 49.5%; in the assay with U251 CNS, 10.6%; in the assay on PC-3 prostate, 25.4%; in the assay on SK-MEL-5 melanoma it was 25.1%; in the assay on UACC-62 melanoma, 48.9%; in the assay with LOX IMVI melanoma, 25.8%. For the same compound, the growth in the assay with SK-MEL-28 melanoma is 56%; in the assay on SK-MEL-2 melanoma it was 49.5%.

On to `COc1cc(NC(=O)CCSc2nc3ccc(C)cc3c(=O)n2Cc2ccccc2)cc(OC)c1OC`, for which the growth with K-562 leukemia is 78%; with MALME-3M melanoma, 33.8%; with MDA-MB-231 breast, 52.5%; in the assay on RXF 393 renal, 36.4%; in the assay on SF-268 CNS it was 40.4%; with SF-295 CNS, 59.4%. Besides, the growth with SF-539 CNS was 33.5%; in the assay on UACC-257 melanoma it was 57.1%; with M14 melanoma it was 87.4%; in the assay on HCT-15 colon it was 76.5%; in the assay with HT29 colon it was 78.9%; in the assay on SNB-75 CNS, -13.9% (active). In addition, the growth was 73.3% in the assay on SNB-19 CNS; 44.3% with U251 CNS; 83% with PC-3 prostate; 90.6% in the assay with SK-MEL-5 melanoma; 85% in the assay with UACC-62 melanoma; 71.6% in the assay with LOX IMVI melanoma. The results for the growth in the assay with SK-MEL-28 melanoma and in the assay with SK-MEL-2 melanoma were 74% and 52.6%, respectively.

With `O=c1[nH]c2ccc(Cl)cc2c2ccccc12`, the growth was 110% in the assay with K-562 leukemia; 60.7% in the assay on MALME-3M melanoma; 78.2% with MDA-MB-231 breast; 61.1% in the assay with RXF 393 renal; 79.4% in the assay with SF-268 CNS; 97.9% in the assay on SF-295 CNS. The growth was 80.1% with SF-539 CNS; 105% with UACC-257 melanoma; 94.7% with M14 melanoma; 93.3% with HCT-15 colon; 70.3% in the assay on HT29 colon; 33.2% in the assay on SNB-75 CNS. Further, the growth in the assay on SNB-19 CNS is 65.9%; in the assay with U251 CNS, 65.9%; with PC-3 prostate, 92.8%; in the assay on SK-MEL-5 melanoma it was 70.6%; in the assay with UACC-62 melanoma, 88.3%; in the assay with LOX IMVI melanoma it was 98.5%. Besides, the growth in the assay with SK-MEL-28 melanoma was 94.6%; with SK-MEL-2 melanoma it was 107%.

For the compound `CC(=O)OCc1cc(-c2nc3ccccc3[nH]c2=O)nn1-c1ccc(Cl)cc1`, the growth is 93.4% in the assay with K-562 leukemia; 108% in the assay with MALME-3M melanoma; 98.1% with MDA-MB-231 breast; 102% with RXF 393 renal; 109% in the assay with SF-268 CNS; 96.5% with SF-295 CNS. Also, the growth in the assay with SF-539 CNS was 90.2%; with UACC-257 melanoma, 14.8%; in the assay on M14 melanoma, 97.2%; with HCT-15 colon, 88%; with HT29 colon, 104%; in the assay with SNB-75 CNS it was 98.6%. Besides, the growth with SNB-19 CNS is 89.4%; with U251 CNS it was 100%; in the assay with PC-3 prostate it was 99%; in the assay on SK-MEL-5 melanoma it was 97.8%; in the assay on UACC-62 melanoma, 89.3%; in the assay with LOX IMVI melanoma it was 102%. Moreover, the growth with SK-MEL-28 melanoma is 107%; in the assay with SK-MEL-2 melanoma, 100%.

`CC1(C)CCC(=NNC(N)=S)CC1`: the growth was 94.6% with K-562 leukemia; 107% in the assay with MALME-3M melanoma; 116% in the assay on MDA-MB-231 breast; 115% in the assay on RXF 393 renal; 103% with SF-268 CNS; 88.2% in the assay on SF-295 CNS. The growth in the assay with SF-539 CNS was 98.1%; in the assay on UACC-257 melanoma, 102%; with M14 melanoma, 113%; in the assay on HCT-15 colon it was 98.8%; in the assay with HT29 colon, 95.1%; in the assay with SNB-75 CNS it was 88.2%. Also, the growth is 108% in the assay on SNB-19 CNS; 105% in the assay on U251 CNS; 109% in the assay on PC-3 prostate; 111% in the assay with SK-MEL-5 melanoma; 103% with UACC-62 melanoma; 89% in the assay with LOX IMVI melanoma. In addition, the growth in the assay with SK-MEL-28 melanoma was 115%; with SK-MEL-2 melanoma it was 130%.

As for `c1ccc(CSc2nnc3c4c5c(sc4nc(-c4cccnc4)n23)CCCCCC5)cc1`, the growth with K-562 leukemia was 21.7%; in the assay on MALME-3M melanoma, 16.2%; with MDA-MB-231 breast, 71.4%; with RXF 393 renal it was 83.3%; in the assay with SF-268 CNS it was 57%; with SF-295 CNS, 45.1%. Besides, the growth is 79.7% with SF-539 CNS; 35% in the assay on UACC-257 melanoma; 45% with M14 melanoma; 94.2% in the assay on HCT-15 colon; 22.4% in the assay with HT29 colon; 74.1% with SNB-75 CNS. Moreover, the growth with SNB-19 CNS is 46.5%; in the assay with U251 CNS it was 16.8%; in the assay with PC-3 prostate it was 9.01% (active); in the assay on SK-MEL-5 melanoma it was -46% (active); with UACC-62 melanoma, 34.9%; in the assay with LOX IMVI melanoma, 60.1%. For the same compound, the growth in the assay with SK-MEL-28 melanoma is 49.2%; in the assay on SK-MEL-2 melanoma it was 16.5%.

Turning to `CC(=O)[C@H]1CC[C@H]2[C@@H]3CCC4=CC(=O)C=C[C@]4(C)[C@H]3CC[C@]12C`, the growth was 76.6% in the assay on K-562 leukemia; 89.3% in the assay on MALME-3M melanoma; 100% in the assay on MDA-MB-231 breast; 125% in the assay on RXF 393 renal; 102% in the assay on SF-268 CNS; 92.5% in the assay on SF-295 CNS. For the same compound, the growth in the assay on SF-539 CNS was 87.9%; with UACC-257 melanoma, 87.8%; in the assay with M14 melanoma, 107%; with HCT-15 colon it was 106%; in the assay on HT29 colon it was 96.2%; in the assay on SNB-75 CNS, 90.3%. Also, the growth was 114% in the assay on SNB-19 CNS; 95.1% in the assay with U251 CNS; 87.7% with PC-3 prostate; 82.5% with SK-MEL-5 melanoma; 80.3% with UACC-62 melanoma; 88.6% in the assay with LOX IMVI melanoma. Moreover, the figures for the growth in the assay on SK-MEL-28 melanoma and in the assay on SK-MEL-2 melanoma were 109% and 102%, respectively.
